The full ranking holds about 3,600 compounds; the median of “viability index relative to DMSO control” is about 0.81, and the lowest 2% start at about 0.13. What follows is part of a selection rich in the lowest values, with near analogues and random picks from the rest.
test system: Plasmodium falciparum NF54 stage V gametocytes; test: viability index relative to DMSO control (fraction); higher = less gametocyte killing; conditions: 1.25 µM, incubation time: 72 h
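Also: Saponin-lysis sexual stage assay in serum-free medium: MitoTracker Red CMXRos staining plus saponin, high-content imaging, particle count per well divided by plate mean of DMSO wells.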

Structure (SMILES)	viability index
COC(OC)C(C)=NNC(N)=S	0.112
CCOC(=O)c1c(C)oc2c1C(=O)c1ccccc1C2=O	0.902
COc1ccc(C2c3[nH]c4ccccc4c3C[C@H]3C(=O)N(CCC(C)C)CC(=O)N23)cc1 (some centres undefined)	0.803
CCN1CCN(c2cc(C)c3cc(NC(=O)c4cncc(Br)c4)ccc3n2)CC1	0.801
O=C1OC(c2ccccc2)=NC1=C(Cl)Cl	1.1
COc1ccc2sc(Nc3nc(-c4ccccn4)cs3)nc2c1	0.876
Cc1cc(I)ccc1N1C(=O)C2C3c4ccccc4C(CO)(c4ccccc43)C2C1=O (centres undefined)	1.06
COc1cc(C=C(C#N)c2nc3ccccc3[nH]2)ccc1OCc1ccccc1Cl	0.678
O=C1CC(c2cccc([N+](=O)[O-])c2)c2cc3c(cc2N1)OCO3 (centres undefined)	0.839
COc1ccc(NC(=O)NCc2cccn2Cc2ccc(F)cc2)cc1OC	0.952
O=C(c1cc2n(n1)C(C(F)(F)F)CC(c1ccc3c(c1)OCO3)N2)N1CCN(C(c2ccccc2)c2ccccc2)CC1 (centres undefined)	0.682
O=C(O)c1ccc(S(=O)(=O)c2ccc3c(c2)C(=O)N(c2ccc(Sc4ccc([N+](=O)[O-])cc4)cc2)C3=O)cc1	0.887
CC(=O)N(C1=C(N2CCCC2)C(=O)c2ccccc2C1=O)c1ccc(F)c(F)c1	0.743
COc1cc(OC)c(NC(=O)C2c3ccccc3C(=O)N(CC(C)C)C2c2cccs2)cc1Cl (centres undefined)	0.0683
CC1(C)Cc2c(sc(NC(=O)CCl)c2C#N)CO1	0.556
CN(C)CCNc1cc(-c2ccccc2)nc2ccccc12	0.909
CCOc1ccc(C=C(C#N)c2nc3ccccc3[nH]2)cc1OC	0.837
COc1cccc(CNC(=O)Cn2ncc3c(=O)oc4ccc(C)cc4c32)c1	0.843
CC(=O)N(C1=C(N2CCOCC2)C(=O)c2ccccc2C1=O)c1ccc(F)c(F)c1	0.0694
COc1cc2c(cc1OC)C(COc1ccc(F)cc1)N(C(=O)c1ccc(OC(C)C)cc1)CC2 (centres undefined)	0.66
Cc1cccc(-c2nc3cc(NC(=S)NC(=O)c4ccc(Cl)cc4)ccc3o2)c1	0.808

Structure (SMILES)	viability index
CC(=O)N(C1=C(N2CCCCC2)C(=O)c2ccccc2C1=O)c1cccc(F)c1	0.833
COc1cc2c(-c3cc(Br)ccc3O)nc3c(c(Cc4ccccc4)nn3-c3ccccc3)c2cc1OC	0.595
C1=C(c2ccccc2)CCN(c2ncnc3c2nc2n3CCCCC2)C1	0.916
CC(=O)N(C1=C(N2CCCC2)C(=O)c2ccccc2C1=O)c1ccc(F)cc1	1
Cc1ccc(-c2cc3c(nn2)-c2ccccc2C3=O)cc1	0.65
CN(C)CCNc1c2c(nc3ccccc13)CCC2	0.953
O=[N+]([O-])c1cc([N+](=O)[O-])c2cccnc2c1Nc1cccc2cccnc12	0.209
CCC(=O)NCc1nnc(SCc2cccc(C(F)(F)F)c2)n1-c1cccc(OC)c1	0.865
CC(=O)N(C1=C(N2CCCCC2)C(=O)c2ccccc2C1=O)c1ccc(F)c(F)c1	0.837
CCOC(=O)C1=C(C)NC2=C(C(=O)C(C(=O)OCC)C(c3ccc(OC)cc3)C2)C1c1ccc(OC)c(OC)c1 (centres undefined)	0.683
CC(Cc1ccsc1)Nc1nc2nonc2nc1N(C)C (centres undefined)	0.853
COc1cc2nc(Nc3ccc(F)cc3)nc(N)c2cc1OC	0.787
Oc1ccc2ccccc2c1CNc1nc2ccccc2[nH]1	0.865
O=C(CN1CCN(C(=O)c2ccco2)CC1)Nc1cc(C(F)(F)F)ccc1Cl	1.11
O=[N+]([O-])c1ccc(-c2ccc(C=NNc3nc(Nc4ccccc4)nc(Nc4ccccc4)n3)o2)cc1	0.626
CC(C)c1nc(N2CCN(C(=O)Nc3ccccc3)CC2)c(C#N)c2c1COC(C)(C)C2	0.0954
CC(C)NCC(O)Cn1c2ccc(Cl)cc2c2cc(Cl)ccc21 (centres undefined)	0.419
COc1ccc(-c2cc(C3CCN(c4nc(N)c5cc(OC)c(OC)cc5n4)CC3)n[nH]2)cc1OC	1.17
CCOC(=O)c1c(NC(=O)Cc2ccc([N+](=O)[O-])cc2)sc2c1CCCC2	1.02
CC(=O)N(C1=C(N(C)C)C(=O)c2ccccc2C1=O)c1ccc(F)cc1	0.0453
OC(COc1ccc(OCC(O)CN2CCN(C3c4ccccc4-c4ccccc43)CC2)cc1)CN1CCN(C2c3ccccc3-c3ccccc32)CC1 (centres undefined)	0.754

Structure (SMILES)	viability index
COc1ccc(-c2cnnc(NN=Cc3ccc([N+](=O)[O-])o3)n2)cc1	0.0154
FC(F)(F)c1ccc(Nc2nnnc3ccccc23)cc1	1.04
CCCN(CCC)CC(O)COc1ccccc1C(=O)Nc1ccccc1 (centres undefined)	0.65
CC(C)c1nc(N2CCN(C(=S)NCc3ccccc3)CC2)c(C#N)c2c1COC(C)(C)C2	0.0888
Cc1cc(NCCCN(C)C)c2ccccc2n1	0.888
C=CC[n+]1cccc2c3ccccc3ccc21	0.706
Cc1c(Cl)cccc1NC(=O)CCC(=O)NNC(=O)c1ccccc1	0.9
CCOC(=O)c1nnn(-c2nonc2N)c1-c1ccc(Br)cc1	0.676
CCOC(=O)C1CCCN(C(=O)c2c(C)oc3c2C(=O)c2ccccc2C3=O)C1 (centres undefined)	0.726
COc1cnc(-c2ccccn2)nc1N1CCCC1	0.0429
O=[N+]([O-])c1ccc(N2CCCN(C(=S)Nc3ccc(F)cc3Br)CC2)nc1	0.261
O=C(CSc1nc2ccccc2c(=O)n1CCCN1CCOCC1)Nc1cccc(S(=O)(=O)N2CCCCCC2)c1	0.969
COc1cc(Cl)c(C)cc1NC(=O)C1c2ccccc2C(=O)N(CC(C)C)C1c1cccs1 (centres undefined)	0.398
c1ccc2nc3c(nnc4ccccc43)nc2c1	0.092
Cc1oc2c(c1C(=O)NC1CCS(=O)(=O)C1)C(=O)c1ccccc1C2=O (centres undefined)	0.0502
O=C(Nc1ccc(-c2nc3cc(NC(=O)C(c4ccccc4)c4ccccc4)ccc3[nH]2)cc1)C(c1ccccc1)c1ccccc1	0.908
COc1ccc(C=NNc2cc(C)nc3ccc(OC)cc23)c(OC)c1	0.591
CC(=NNC(N)=S)C(C)=NNC(N)=S	0.27
CCOC(=O)C1=C(C)NC2=C(C(=O)CC(c3ccc(OC)c(OC)c3)C2)C1c1ccccc1OC (centres undefined)	0.68
Cc1cc(N2CCC(C)CC2)nc(-n2nc(C)cc2C)n1	0
CC(C)c1ccc2c(c1)c1c3c([n+](C)ccn32)CCC1	1.22

Structure (SMILES)	viability index
CN1C(=O)N(C)C2(c3ccccc3)NN3C(=NC12c1ccccc1)SC1=C3C(=O)c2ccccc2C1=O (centres undefined)	0.0309
COc1ccccc1NC1=CC(=NS(=O)(=O)c2ccc(F)cc2)c2ccccc2C1=O	0.189
CCSC(Cl)=C(NC(=O)c1ccccc1)[P+](c1ccccc1)(c1ccccc1)c1ccccc1	0.0362
O=C(Nc1ccc(-c2nc3ccccc3[nH]2)cc1)c1ccc(-c2cccc([N+](=O)[O-])c2)o1	0.751
CC(=O)N(C1=C(N2CCOCC2)C(=O)c2ccccc2C1=O)c1ccc(Cl)c(Cl)c1	0.351
O=[N+]([O-])c1ccc2nc(NC3CCCCC3)c(NC3CCCCC3)nc2c1	0.86
COc1cccc2c1OCC(CN1CCC(C(=O)Nc3ccc(-n4cccn4)cc3)CC1)=C2	1.03
COc1ccc(Nc2nc(NN=Cc3cccc([N+](=O)[O-])c3OC)nc(Nc3ccc([N+](=O)[O-])cc3)n2)cc1	0.469
CC(=O)N(C1=C(N2CCOCC2)C(=O)c2ccccc2C1=O)c1ccc(Br)cc1	0.408
Cc1oc2c(c1C(=O)NCC1CCCO1)C(=O)c1ccccc1C2=O (centres undefined)	0.195
O=C(Nc1nc(-c2ccccn2)cs1)c1ccc(Oc2ccc(C(=O)Nc3nc(-c4ccccn4)cs3)cc2)cc1	0.00826
COc1cc(Nc2cncc(-c3ccc(C(N)=O)cc3)n2)cc(OC)c1OC	0.0179
CCCCCc1ccc(OCCCC[n+]2cccc(C)c2C)c(CCCCC)c1	0.521
Cc1cc(C)cc(NC2=C(N)C(=O)c3ccccc3C2=O)c1	0.707
O=C(Nc1ccc(-c2nc3ccc(NC(=O)c4ccc(Br)o4)cc3[nH]2)cc1)c1ccc(Br)o1	1.1
O=C(Nc1ccc(F)c(F)c1)c1ccccc1[N+](=O)[O-]	1.03
Oc1c(C(Nc2ccccn2)c2ccc(Br)cc2)ccc2cccnc12 (centres undefined)	1.1
CCOC(=O)c1ccc2nc3c(nc2c1)C(=O)c1ccccc1C3=O	0.359
Cc1cc(N2CCCCC2)nc2ccc(NC(=O)c3cccc([N+](=O)[O-])c3)cc12	0.787
CCCCOc1ccc(N(C(C)=O)C2=C(N3CCCCC3)C(=O)c3ccccc3C2=O)cc1	0.301
Cc1cc(C)n(-c2ccc(NC(=O)C3CCN(Cc4cc(C)c(C)o4)CC3)cc2)n1	0.926

From the supplement of paper PMC4723716
